Source: PubChem
STK33 kin inh – STK33 kinase inhibitors, primary screen, biochemical, luminescence, ADP-Glo, MBP substrate | Serine/threonine-protein kinase 33 (Homo sapiens), Q9BYT3 | inhibition, % at 12.5 µM | hit rate 0.44% among 27,000 | AID 2322, 2010; in the data active = inhibition above about 20%; inconclusive = no clear call, values can overlap the other calls
Target sequence (Q9BYT3 whole entry, looked up): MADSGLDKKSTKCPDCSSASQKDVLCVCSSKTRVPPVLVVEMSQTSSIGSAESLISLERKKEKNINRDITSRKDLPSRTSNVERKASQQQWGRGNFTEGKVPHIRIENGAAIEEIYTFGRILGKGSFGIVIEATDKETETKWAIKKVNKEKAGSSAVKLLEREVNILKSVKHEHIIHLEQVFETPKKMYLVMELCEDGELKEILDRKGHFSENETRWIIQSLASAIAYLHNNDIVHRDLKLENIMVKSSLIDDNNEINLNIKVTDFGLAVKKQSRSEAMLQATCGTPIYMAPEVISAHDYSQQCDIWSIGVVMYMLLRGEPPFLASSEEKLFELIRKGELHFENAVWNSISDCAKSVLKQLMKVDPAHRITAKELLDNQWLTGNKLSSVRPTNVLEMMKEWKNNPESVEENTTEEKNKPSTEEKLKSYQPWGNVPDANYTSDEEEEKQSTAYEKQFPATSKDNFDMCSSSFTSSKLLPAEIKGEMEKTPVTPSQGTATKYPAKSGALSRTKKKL
PD-1 reverse act – activators reversing PD-1 mediated T-cell inhibition, primary screen, luminescence, primary human CD4 T cells, PD-L1 beads. CellTiter-Glo 96 h. activation, % (concentration not given with the values). 29,000 tested, under 10 active. AID 2316, 2010; call rule not given here;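 also: 0% = median vehicle wells and 100% = positive control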
NOMO-1 viab – NOMO-1 AML cell viability reduction, primary screen, STK33 inhibitor project, CellTiter-Glo luminescence. NOMO-1 AML viability, 72 h. inhibition, % (no concentration beside the values). hit rate 7.5% among 37,000. AID 2330, 2010; in the data active = inhibition above about 80%; inconclusive = no clear call, values can overlap the other calls
* = called active by the depositor; ? = inconclusive; . = no result given. The entries come from a sample that favours hits as a whole.

SMILES | STK33 kin inh | PD-1 reverse act | NOMO-1 viab
CCOC(=O)CNc1nc2ccccc2n2cnnc12 | 0 | 2 | 21
c1cnc2c(OCc3nc4ccccc4[nH]3)cccc2c1 | 1 | -2 | 19
Cc1cc(C)nc(NS(=O)(=O)c2ccc(Nc3nc(-c4ccc(F)cc4)cs3)cc2)n1 | -4 | -1 | 10
C[C@@H]1CN([C@@H](C)CO)C(=O)c2cccc(NS(C)(=O)=O)c2O[C@@H]1CN(C)Cc1ccc(C(=O)Nc2ccccc2N)cc1 | . | -1 | 123*
C[C@H]1CN([C@@H](C)CO)C(=O)c2cccc(NC(=O)Nc3ccc(C(F)(F)F)cc3)c2O[C@@H]1CN(C)Cc1ccc(C(F)(F)F)cc1 | . | -5 | 113*
C(=N/n1cnnc1)/c1cccc2c1OCCCO2 | -1 | -1 | 12
Cc1noc(C)c1S(=O)(=O)Nc1ccc2c(c1)C(=O)N([C@H](C)CO)C[C@H](C)[C@@H](CN(C)Cc1ccc(C(=O)O)cc1)OCCCC[C@@H](C)O2 | 0 | 2 | -21
Cc1cc(SCC(=O)Nc2ccc(SC(F)F)cc2)nc2ccccc12 | 1 | . | -18
C[C@@H]1CN([C@@H](C)CO)C(=O)c2cccc(NC(=O)C3CC3)c2O[C@H]1CN(C)Cc1ccc(Oc2ccccc2)cc1 | . | -4 | 100*
Cc1ccc(C(=O)CC2(O)C(=O)N(Cc3cccc4ccccc34)c3ccccc32)cc1 (stereo unspecified) | 2 | . | 32
Cc1ccc(-c2noc(CN(C(=O)c3ccc([N+](=O)[O-])cc3)C(C)C)n2)cc1 | -3 | 0 | -18
Cc1c(NC(=O)COc2ccccc2Cl)cccc1C(=O)O | 1 | 1 | 27
Cn1c(SCC(=O)Nc2cccc(C(F)(F)F)c2)nnc1-c1ccc(F)cc1 | 0 | 0 | 45
COc1ccccc1CCNC(=O)c1cc(-c2ccncc2)nc2ccc(Br)cc12 | -1 | -5 | 94*
C[C@@H]1CN([C@H](C)CO)C(=O)c2cc(NC(=O)Cc3ccccc3)ccc2O[C@H]1CN(C)Cc1ccc(C(=O)Nc2ccccc2N)cc1 | . | 0 | 61
COc1ccc(Oc2c(C(F)(F)F)oc3cc(OCC(=O)Nc4ccccc4F)ccc3c2=O)cc1 | 6 | -7 | 96*
C[C@@H]1CN([C@H](C)CO)C(=O)c2cccc(NS(=O)(=O)c3ccc(Cl)cc3)c2O[C@@H]1CN(C)Cc1ccc(C(=O)Nc2ccccc2N)cc1 | . | -3 | 126*
CCOC(=O)c1cnc2c(OC)cccc2c1NC1CCCCC1 | . | -6 | 118*
Cc1ccc(S(=O)(=O)Nc2cccc3c2O[C@@H](CN(C)Cc2ccc(Oc4ccccc4)cc2)[C@@H](C)CN([C@H](C)CO)C3=O)cc1 | . | -2 | 86*
C=C1[C@H](OC(=O)C(C)CC)[C@@H](OC(=O)C(C)C)[C@@H](O)C(C)(C)/C=C\[C@H](C)C(=O)[C@@]2(O)C[C@H](C)[C@H](O)[C@@H]2[C@H]1OC(=O)C(C)CC (stereo partly specified) | -9 | 56* | 60
CS/C(Nc1cccc(Cl)c1Cl)=C(/C#N)C(=O)c1cccs1 | . | 0 | 94*
C[C@H]1CN([C@@H](C)CO)C(=O)c2cccc(NS(=O)(=O)c3ccccc3)c2O[C@H]1CN(C)Cc1ccc(C(=O)Nc2ccccc2N)cc1 | . | 0 | 120*
Nc1nc(CSc2nnc3c(n2)[nH]c2ccccc23)cs1 | . | 0 | -11
COCc1cc(=O)[nH]c(SCC(=O)C(C)(C)C)n1 | . | -1 | 1
COc1ccc(S(=O)(=O)Nc2cccc3c2O[C@H](CN(C)C(=O)NC2CCCCC2)[C@@H](C)CN([C@@H](C)CO)C3=O)cc1 | . | . | 22
SMILES | STK33 kin inh | PD-1 reverse act | NOMO-1 viab
N/C(=N\S(=O)(=O)c1ccc(Cl)c(Cl)c1)c1ccccn1 | . | 0 | 22
COc1ccc(-n2ncc(NC(=O)Nc3ccc4c(c3)OCCCO4)c2C)cc1 | . | 0 | 3
COc1cccc(C(=O)c2oc3ccccc3c2NC(=O)CCc2ccccc2)c1 | ? | -1 | 1
CCOC(=O)c1cnc2c(OC)cccc2c1N1CCC2(CC1)OCCO2 | -2 | 1 | 39
COc1ccc(OC)c(C2C(C(=O)Nc3ccccc3OC)=C(C)Nc3ncnn32)c1 (stereo unspecified) | -3 | . | -16
Cc1ccc(C(O)(CO)CO)c(O)c1 | -2 | . | .
O=C1C(c2c(O)[nH]c3ccccc23)=Nc2ccccc21 | 25* | 0 | 50
CC(=O)N[N+]1=C(N)c2ccccc2C1 | . | -1 | -4
C[C@H](CO)N1C[C@H](C)[C@H](CN(C)Cc2ccc(C(=O)Nc3ccccc3N)cc2)Oc2c(NC(=O)NC3CCCCC3)cccc2C1=O | . | -1 | 120*
Cc1ccc(S(=O)(=O)N(C)CC(=O)Nc2ccccc2Cl)cc1 | 0 | . | .
CS(=O)(=O)N(CC(=O)Nc1ccc(Br)cc1)c1ccc2c(c1)OCCO2 | -2 | . | 3
COc1ccc(S(=O)(=O)Nc2cccc3c2O[C@H](CN(C)Cc2ccc(Cl)c(Cl)c2)[C@H](C)CN([C@@H](C)CO)C3=O)cc1 | . | -2 | 31
C[C@H]1CN([C@@H](C)CO)C(=O)c2cc(NC(=O)C3CCCCC3)ccc2O[C@H]1CN(C)Cc1ccc(Oc2ccccc2)cc1 | 1 | -4 | 42
C[C@H](CO)N1C[C@H](C)[C@H](CN(C)Cc2ccc(C(=O)Nc3ccccc3N)cc2)Oc2ccc(NS(=O)(=O)c3cccs3)cc2CC1=O | . | -6 | 128*
C[C@H](CO)N1C[C@H](C)[C@H](CN(C)C(=O)Nc2ccc(C(F)(F)F)cc2)Oc2c(NC(=O)CCCCCC(=O)Nc3ccccc3N)cccc2C1=O | . | -1 | 114*
CS(=O)(=O)N(CC(=O)Nc1ccc(Cl)c(C(F)(F)F)c1)c1cccc(C(F)(F)F)c1 | -9 | -6 | ?
C[C@@H]1CN([C@@H](C)CO)C(=O)c2cccc(NC(=O)C3CCCCC3)c2O[C@@H]1CN(C)CC1CCCCC1 | . | . | 9
Cc1cc(C)c(NC(=O)CN(C)S(=O)(=O)c2ccc(Br)cc2)c(C)c1 | 0 | -3 | 50
C[C@H](CO)N1C[C@H](C)[C@H](CN(C)S(=O)(=O)c2ccccc2)Oc2ccc(NC(=O)Nc3ccc4c(c3)OCO4)cc2CC1=O | 3 | 0 | 126*
COc1ccc(NC(=O)Nc2cccc3c2O[C@@H](CN(C)Cc2ccc(-c4ccccc4)cc2)[C@@H](C)CN([C@H](C)CO)C3=O)cc1 | . | -2 | 113*
CC[C@H](C)C(=O)O[C@H]1CCC=C2C=C[C@H](C)C(CCC3C[C@@H](O)CC(=O)O3)[C@H]21 (stereo partly specified) | 5 | . | 47
C[C@@H]1CN([C@H](C)CO)C(=O)Cc2cc(NS(=O)(=O)c3ccc(F)cc3)ccc2O[C@H]1CN(C)Cc1ccccc1 | -3 | . | 18
O=S(=O)(NCC(O)Cn1c2ccc(Cl)cc2c2cc(Cl)ccc21)c1ccccc1 (stereo unspecified) | 3 | . | 113*
